# FLuc modulator = qHTS profiling assay for firefly luciferase inhibitor/activator using purifed enzyme and Km concentrations of substrates (counterscreen for miR-21 project); 360,000 compounds, 6.9% hits; AID 588342, 2011; Potency, µM (doses to about 57.5 µM), without a hit: top-dose activity change, negative = inhibition, hits mostly inhibitors; Luciferin 4-monooxygenase (Photinus pyralis), P08659; purified FLuc, Km substrates, luminescence inhibition;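 note: plate controls were vehicle for no effect and reference inhibitor for full effect; nearly all actives have a fitted effect of over 55% in size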
# Target sequence (P08659 whole entry, looked up): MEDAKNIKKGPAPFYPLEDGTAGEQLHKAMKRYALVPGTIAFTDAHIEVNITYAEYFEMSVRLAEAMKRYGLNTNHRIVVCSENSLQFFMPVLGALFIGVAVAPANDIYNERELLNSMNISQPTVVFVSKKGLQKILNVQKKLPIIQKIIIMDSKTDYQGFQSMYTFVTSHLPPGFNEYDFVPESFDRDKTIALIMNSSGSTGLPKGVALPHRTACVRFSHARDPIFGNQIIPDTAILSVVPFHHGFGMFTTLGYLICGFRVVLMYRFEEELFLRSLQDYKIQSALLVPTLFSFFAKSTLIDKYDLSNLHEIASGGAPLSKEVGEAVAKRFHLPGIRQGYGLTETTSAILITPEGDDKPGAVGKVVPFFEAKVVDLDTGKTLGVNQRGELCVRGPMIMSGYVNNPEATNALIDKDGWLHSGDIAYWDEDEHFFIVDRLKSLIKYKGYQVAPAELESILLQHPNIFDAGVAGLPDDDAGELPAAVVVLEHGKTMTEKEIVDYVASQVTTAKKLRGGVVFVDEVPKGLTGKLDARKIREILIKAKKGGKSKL
#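 Biochemical qHTS of compounds, final roughly 60 µM downward over six points, against 10 nM purified firefly luciferase using Km concentrations of substrates (10 uM D-luciferin, 10 uM ATP) in Tris acetate pH 7.5 buffer; luminescence output.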
# SMN2 splice up = qHTS Assay for Enhancers of SMN2 Splice Variant Expression; HEK293 SMN2-luciferase splicing reporter, luminescence, 30-36 h; Potency, µM (series often up to 46.1 µM), for inactives: top-dose activity change, positive = activation, hits mostly activators; 210,000 compounds, 2.8% hits; AID 1458, 2008; note: % of control where 0% means no effect; nearly all actives have a fitted effect of over 55% in size
#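 qHTS luciferase splicing reporter: luminescence rises when SMN2 exon 7 is included in transfected HEK293 cells. Compound exposure lasted 30-36 h at 37C, with 4.5 mM final sodium butyrate as control, followed by a ONE-Glo read.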
# KinaseGlo FLuc = Counterscreen for Luciferase (Kinase-Glo TM) Inhibition | Luciferin 4-monooxygenase (Photuris pensylvanica), Q27757 | Kinase-Glo luciferase, ATP luminescence, 8 min | Potency, µM (series often up to 38.3 µM), without a hit: at the top dose activity change, negative = inhibition, hits mostly inhibitors | 200,000 compounds, 0.28% hits | AID 1379, 2008; note: % is set by controls: 0 for no effect and ±100 for the full control effect; nearly all actives have a fitted effect of over 60% in size
#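 Kinase-Glo luciferase light output from ATP and luciferin was measured with 10 uM ATP, within the enzyme's linear range. Buffer: 50 mM imidazole pH 7.2, 50 mM KCl, 7 mM MgCl2, 0.01% Tween 20, 0.05% BSA; luminescence read after 8 min at ambient temperature.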
# NPC1 prom act = qHTS Assay for NPC1 Promoter Activators. Huh7 NPC1 promoter luciferase reporter, 24 h. Potency, µM (series often up to 9.22 µM), inactives show top-dose activation, hits mostly activators. 320,000 compounds, 2.4% hits. AID 485313, 2010; note: % of control where 0% means no effect; nearly all actives have a fitted effect of over 60% in size
#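 Stable NPC1-promoter luciferase Huh7 line; cpd (DMSO) 24 h, 37 °C, 5% CO2; Amplite luciferase reagent 10 min RT; luminescence readout. qHTS format.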
# ELG1 genotox = qHTS screen for small molecules that induce genotoxicity in human embryonic kidney (HEK293T) cells expressing luciferase-tagged ELG1 | HEK293T ELG1-luciferase reporter, luminescence, 16 h | Potency, µM (series often up to 46 µM), for the others: at the highest dose activity change, positive = activation, usual class: activators | 330,000 compounds, 1.3% hits | AID 504466, 2011; note: % of control where 0% means no effect; nearly all actives have a fitted effect of over 60% in size
#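 Genotoxicity was scored as increased ELG1-luciferase reporter signal, measured by ONE-Glo luminescence (30 min, room temperature). Compound or vehicle exposure of the HEK293T reporter cells lasted 16 hr at 37°C.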
# Rab9 prom act = qHTS Assay for Rab9 Promoter Activators; AID 485297, 2010; Potency, µM (titrated, usually from 9.22 µM), for the others: at the highest dose activation, negative = inhibition, hits mostly activators; 320,000 compounds, 2.8% hits; Huh7 Rab9 promoter-luciferase reporter, luminescence, 24 h; note: % of control where 0% means no effect; nearly all actives have a fitted effect of over 60% in size
#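 Promoter activation is measured as luciferase luminescence in Huh7 cells stably transfected with a Rab9 promoter–luciferase construct, following 24 h compound exposure at 37 °C and 10 min reagent incubation at ambient temperature.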
# * hit, by the source's call; u = inconclusive; x = not tested or not shown; [ ] = remark or other dose. Only some compounds are listed: those with a hit (about 7.5% of all), similar ones and a draw of the others. Calls come from the whole dose curve; as a rule, active = well fitted curve in the direction sought with a large enough effect; inconclusive = small, poorly fitted or top-dose-only effect, or another doubt; inactive = no such curve, though single readings can be large; an effect the other way counts as inactive or inconclusive. Potency is the fitted concentration of half-maximal effect.
SMILES,FLuc modulator,SMN2 splice up,KinaseGlo FLuc,NPC1 prom act,ELG1 genotox,Rab9 prom act
COc1ccccc1OCCCn1c(=O)oc2ccccc21,u,16.0%,2.6%,4.3%,8.1%,0.9%
CC(NC(=O)c1ccc(NC(=O)c2nsc3ccccc23)cc1)c1ccccc1 (stereo unspecified),3.01µM*,x,x,x,x,x
COc1cccc(/C=C2\SC(=S)N(C(C)C(=O)NC3C=CS(=O)(=O)C3)C2=O)c1 (stereo unspecified),u,x,x,-5.9%,9.2%,12.0%
COc1cccc(C(=O)N2CC(=O)Nc3ccc(C)cc3C2c2ccc(F)cc2)c1OC (stereo unspecified),-3.3%,-5.2%,x,x,x,x
CCOc1ccc(OCC)c(NC(=O)C2CCCN(S(=O)(=O)c3cc(Br)cc4c3N(C(=O)CC)CC4)C2)c1 (stereo unspecified),2.3%,11.4%,x,x,x,x
O=C(CSc1ccc2nc(-c3ccccc3)cn2n1)Nc1cccc(F)c1,7.57µM*,x,x,x,x,x
CN(C)c1ccc2c(c1)Sc1cc(N(C)C)ccc1N2C(=O)c1ccccc1,-4.8%,x,x,-2.2%,-0.1%,-4.4%
CCCCOC(=O)Nc1ccc(C(C)C)cc1,9.53µM*,14.1µM*,0.0%,u,u,u
Nc1[nH]n(-c2ccccc2)c(=O)c1N=Nc1ccc2c(c1)OCCO2,0.601µM*,2.24µM*,-1.6%,2µM*,u,0.501µM*
O=C(CCCN1C(=O)C(c2ccccc2)Oc2cccnc21)Nc1ccc(Br)cc1F (stereo unspecified),2.3%,x,x,x,x,x
O=C(Nc1ccc(Br)cc1)c1cc(S(=O)(=O)N2CCc3ccccc32)ccc1F,-2.1%,x,x,x,x,x
O=C(Nc1ccc(NC(=O)c2ccco2)nc1)c1ccccn1,6.01µM*,14.1µM*,10µM*,0.447µM*,u,0.708µM*
C/C(=N\N(C)C)C1=C(O)c2ccccc2C1=O,u,22.8%,1.1%,16.6%,13.8%,16.8%
O=c1c2c3c(sc2nc(NCCO)n1Cc1ccco1)CCCCC3,15.1µM*,40.6%,-1.1%,13.8%,17.2%,13.0%
Cc1cccc(N(C)S(=O)(=O)c2nnc(NC(=O)c3ccco3)s2)c1,0.0%,x,x,-0.9%,3.6%,-0.1%
Cc1ccsc1CNCC(O)c1ccccc1 (stereo unspecified),-2.2%,x,x,3.1%,-0.2%,7.7%
CCOC(=O)c1cnc2c(ccc3ccccc32)c1NCCCN(C)C,7.57µM*,x,x,-3.8%,u,4.5%
N=c1oc2ccccc2cc1-c1nc(-c2ccccc2)cs1,4.78µM*,2.1%,-0.8%,2.4%,7.8%,11.9%
O=C(CCc1nc2cccnc2n1Cc1cccs1)Nc1cccc(Cl)c1,-10.9%,-9.4%,x,x,x,x
CC(C)NC(=O)Cn1c(=O)nc(-c2ccccc2)c2ccccc21,1.6%,x,x,x,x,x
CCS(=O)(=O)Nc1ccc(-c2cn3c(C)csc3n2)cc1,19µM*,x,x,x,x,x
C=CCOC(=O)c1sc(NC(=O)c2ccco2)nc1C,9.53µM*,u,-20.2%,u,20.6µM*,u
CCN(CC)CCNC(=O)c1ccc(NC(=O)c2cccc(-n3cnnn3)c2)cc1,5.1%,x,x,-1.5%,-3.2%,-5.3%
CCCCC(=O)N1CCN(c2nc3ccc(Cl)cc3s2)CC1,10.7µM*,x,x,u,u,29.3%
CCCC(C)C(=O)Nc1ccc(C(N)=O)cc1 (stereo unspecified),4.6%,17.1%,-0.8%,-2.8%,3.0%,-3.1%
Cc1ccccc1NC(=O)CSc1cn(CC(=O)N2CCCCCC2)c2ccccc12,4.7%,x,x,x,x,x
CCNc1nc(OC)nc(Oc2ccc(=O)[nH]n2)n1,-5.5%,9.9%,x,x,x,x
